Molecules are shown by their SMILES. Results filed as inconclusive are left out. Calls of active or inactive are those of the source. Calls follow the shape of the dose curve; as a rule, active = well fitted cell-killing curve with a large enough effect; inconclusive = small, poorly fitted or top-dose-only effect, or effect the other way; inactive = no such curve, though single readings can be large or run the other way.

Experiment [1] in a line: Quantitative High-Throughput drug screen in 47 multiple myeloma cell lines against the NCATS MIPE library collection: INA6_PLB cell viability assay (AID 1918965; also: nearly all actives have a fitted effect of over 55% in size). A digest of the protocol: (§1)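 We plated 500 myeloma cells per well, pinned in MIPE 4.0 compounds, and incubated for 48 hours at 37C. ATP was then quantified with CellTiter-Glo, with DMSO and media-only wells defining 100% and 0%.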

Experiment [2] is described as follows: Quantitative High-Throughput drug screen in 47 multiple myeloma cell lines against the NCATS MIPE library collection: JJN3_DSMZ cell viability assay (AID 1918966; also: nearly all actives have a fitted effect of over 50% in size). A digest of the protocol:
(§2)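 Steps: seed 500 cells per well; pin-transfer MIPE 4.0 library; incubate 48 h at 37C, 5% CO2, humidified; add CellTiter-Glo, 5 min room temperature; read luminescence.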

A short description of experiment [3]: Quantitative High-Throughput drug screen in 47 multiple myeloma cell lines against the NCATS MIPE library collection: H1112_PLB cell viability assay (AID 1918967; also: nearly all actives have a fitted effect of over 30% in size). The method, boiled down:
as §2

Experiment [4] can be described thus: Quantitative High-Throughput drug screen in 47 multiple myeloma cell lines against the NCATS MIPE library collection: Karpas25_ECACC cell viability assay (AID 1918968; also: nearly all actives have a fitted effect of over 35% in size). A digest of the protocol: as §2
A short description of experiment [5]: Quantitative High-Throughput drug screen in 47 multiple myeloma cell lines against the NCATS MIPE library collection: KMS27_JCRB cell viability assay (AID 1918970). Also: nearly all actives have a fitted effect of over 30% in size. The method, boiled down:
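Each line is seeded at 500 cells per well and treated with library compounds for 48 hours under 37 °C, 5% CO2. CellTiter-Glo is then added for 5 min at room temperature before median relative luminescence is recorded.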

Experiment [6] can be described thus: Quantitative High-Throughput drug screen in 47 multiple myeloma cell lines against the NCATS MIPE library collection: KMS12BM_JCRB cell viability assay (AID 1918971). Also: nearly all actives have a fitted effect of over 35% in size. A digest of the protocol: (§3)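 Luminescent ATP measurement with CellTiter-Glo gives viability, scaled between DMSO-only wells (100%) and media-only wells (0%). Cells, 500 per well, faced library compounds for 48 hours at 37C.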

Experiment [7] can be described thus: Quantitative High-Throughput drug screen in 47 multiple myeloma cell lines against the NCATS MIPE library collection: KMS12PE_JCRB cell viability assay (AID 1918972). Also: nearly all actives have a fitted effect of over 30% in size. As to viability: series mostly up to about 46 µM. The method, boiled down: as §1
Experiment [8] in a line: Quantitative High-Throughput drug screen in 47 multiple myeloma cell lines against the NCATS MIPE library collection: KMS20_JCRB cell viability assay (AID 1918973). Also: nearly all actives have a fitted effect of over 45% in size. A digest of the protocol: as §2
Experiment [9] in a line: Quantitative High-Throughput drug screen in 47 multiple myeloma cell lines against the NCATS MIPE library collection: KMS26_JCRB cell viability assay (AID 1918975). Also: nearly all actives have a fitted effect of over 45% in size. The method, boiled down: as §3
Potency is read from the fitted curve at half-maximal effect.

As for `N[C@@]1(C(=O)O)CS(=O)(=O)[C@H]2[C@H](C(=O)O)[C@H]21`, the Potency in experiment [1] is 14.8 µM (active).
With `CC(=O)N(C)C1(c2ccccc2)CCN(CCC[C@]2(c3ccc(Cl)c(Cl)c3)CCCN(C(=O)c3ccccc3)C2)CC1`, the Potency in experiment [1] was 10.5 µM (active); in [2], 18.7 µM (active); in experiment [3], 20.9 µM (active); in [4] it was 16.6 µM (active); in experiment [5], 23.5 µM (active); in [6], 20.9 µM (active). Moreover, the results for the Potency in experiment [7], in [8] and in experiment [9] were 7.43 µM (active), 4.69 µM (active) and 20.9 µM (active), respectively.
In the case of `O=c1cc(CN2CCOCC2)occ1OCCCCCSc1ccnc2cc(C(F)(F)F)ccc12`, the Potency in experiment [1] is 7.43 µM (active); in experiment [2], 7.43 µM (active); in [3], 0.833 µM (active); in [4], 0.743 µM (active); in experiment [5], 20.9 µM (active); in experiment [6], 5.9 µM (active). Further, the Potency in [7] and in [9] was 16.6 µM (active) throughout.
`O=C1c2ccccc2-[n+]2ccc3c([nH]c4ccccc43)c21`: the Potency in experiment [1] was 1.18 µM (active); in experiment [2] it was 1.48 µM (active); in experiment [3], 5.26 µM (active); in [4], 0.418 µM (active); in experiment [5], 2.64 µM (active); in [6], 2.09 µM (active). Further, the Potency in [7] is 5.26 µM (active); in experiment [8], 1.05 µM (active); in [9], 2.35 µM (active).
As to `CCS(=O)(=O)N1CC(CC#N)(n2cc(-c3ncnc4[nH]ccc34)cn2)C1`, the Potency in [1] was 0.418 µM (active); in experiment [2] it was 11.8 µM (active); in [6], 18.7 µM (active); in experiment [9], 16.6 µM (active). Besides, the Potency result in experiment [3], in [4] and in experiment [8] was “inactive” in each case.
Take `COc1cc2nc(-c3ccc(N4CCN(C)CC4)cc3)nc(NCCN3CCOCC3)c2cc1OC`: the Potency is 0.0372 µM (active) in experiment [1]; 0.0148 µM (active) in experiment [2]; 1.48 µM (active) in [3]; 0.0105 µM (active) in experiment [4]; 0.0332 µM (active) in [5]; 0.166 µM (active) in [6]. Also, the Potency in experiment [7] is 0.209 µM (active); in experiment [8], 0.105 µM (active); in experiment [9], 0.0372 µM (active).
For `CO[C@H]1C=CC=C(C)C(=O)NC2=CC(=O)C(NCCN(C)C)=C(C[C@@H](C)C[C@H](OC)[C@@H](O)[C@@H](C)C=C(C)[C@@H]1OC(N)=O)C2=O`, the Potency in experiment [1] is 0.0235 µM (active); in [2], 0.0296 µM (active); in [3], 3.32 µM (active); in [4], 0.059 µM (active); in experiment [5] it was 0.0264 µM (active); in experiment [6], 0.0469 µM (active). In addition, the Potency was 0.0662 µM (active) in experiment [7], 0.001 µM (active) in experiment [8] and 0.0332 µM (active) in [9].
As for `COc1ccc(-c2coc3cc(O)ccc3c2=O)cc1`, the Potency result in [1], in experiment [2], in [3], in experiment [4], in experiment [5] and in experiment [7] was “inactive” in each case.
`CCC(CC)[C@H](NC(C)=O)[C@@H]1[C@H](O)[C@@H](C(=O)O)C[C@@H]1N=C(N)N`: the Potency result in experiment [1], in [2], in experiment [3], in experiment [4] and in experiment [5] was “inactive” each time.
As to `Clc1ccc(C(c2ccc(Cl)cc2)n2cc[n+](CC(OCc3ccc(Cl)cc3Cl)c3ccc(Cl)cc3Cl)c2)cc1` (centres undefined), the Potency in [1] is 8.33 µM (active); in [2] it was 20.9 µM (active); in experiment [3] it was 11.8 µM (active); in experiment [4] it was 7.43 µM (active); in [5], 7.43 µM (active); in [6] it was 23.5 µM (active). In addition, the results for the Potency in experiment [7], in experiment [8] and in experiment [9] were 7.43 µM (active), 8.33 µM (active) and 16.6 µM (active), respectively.
With `Clc1ccc(-c2nc3sccn3c2C=NOCc2ccc(Cl)c(Cl)c2)cc1`, the Potency entry in experiment [1], in experiment [2], in [3], in experiment [4], in [7] and in experiment [9] was “inactive” throughout.
For `CC(C(=O)O)c1ccc(-c2ccccc2)c(F)c1` (centres undefined), the Potency in experiment [1] is 18.7 µM (active); in experiment [3] it was 18.7 µM (active); in experiment [4], 20.9 µM (active); in [8] it was 4.69 µM (active). The Potency result in [2] and in [7] was “inactive” in each case.
On to `CC(=O)Oc1cc2c(s1)CCN(C(C(=O)C1CC1)c1ccccc1F)C2` (centres undefined), for which the Potency in experiment [1] is 4.69 µM (active); in experiment [2], 2.35 µM (active); in experiment [3], 2.96 µM (active); in [4], 1.87 µM (active); in experiment [9], 2.96 µM (active).
With `CC[C@@]1(O)C[C@H](O[C@H]2C[C@H](N(C)C)[C@H](O[C@H]3C[C@H](O)[C@H](O[C@H]4CCC(=O)[C@H](C)O4)[C@H](C)O3)[C@H](C)O2)c2c(cc3c(c2O)C(=O)c2c(O)cccc2C3=O)[C@@H]1C(=O)OC`, the Potency was 0.0662 µM (active) in [1]; 0.296 µM (active) in experiment [2]; 0.833 µM (active) in experiment [3]; 0.372 µM (active) in [4]; 0.148 µM (active) in experiment [6]; 0.0743 µM (active) in experiment [8]. Moreover, the Potency in [9] was 0.743 µM (active). In experiment [5], the Potency entry was “inactive”.
Take `Cc1[nH]c(C=C2C(=O)Nc3ccc(S(=O)(=O)Cc4c(Cl)cccc4Cl)cc32)c(C)c1C(=O)N1CCC[C@H]1CN1CCCC1`: the Potency is 3.32 µM (active) in experiment [1]; 23.5 µM (active) in experiment [2]; 14.8 µM (active) in [3]; 2.96 µM (active) in [4]; 2.64 µM (active) in experiment [5]; 23.5 µM (active) in experiment [6]. Moreover, the Potency in experiment [7] was 2.64 µM (active); in experiment [8] it was 0.743 µM (active); in experiment [9] it was 23.5 µM (active).
Regarding `CC(C)[C@H](CO)Nc1nc(Nc2ccc(C(=O)O)c(Cl)c2)c2ncn(C(C)C)c2n1`, in experiment [1], the Potency was 0.059 µM (active).
Consider `Nc1nc(F)nc2c1ncn2[C@@H]1O[C@H](COP(=O)(O)O)[C@@H](O)[C@H]1O`, for which the Potency entry in [1], in experiment [2], in experiment [3], in experiment [5] and in experiment [9] was “inactive” throughout. Besides, the Potency in [4] was 13.2 µM (active); in experiment [6], 16.6 µM (active).

The values are drawn from PubChem BioAssay (NCATS).
